Screens (PubChem BioAssay)
Shown is part of a subset that was picked to be rich in hits.
Glyco luc inh = N-linked glycosylation inhibition; AID 588692; reporter increase, % at 12.5 µM; actives 0.23% (n = 360,000); D54 ERlucT glycosylation luciferase reporter, 24 h; percent of 100 nM tunicamycin response;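 active = mean luciferase reporter signal, scaled so untreated is 0 and the glycosylation-blocking control 100, at or above a set limit in every replicate; inconclusive = mean reaches the limit but not every replicate does; inactive = mean below the limit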;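 note: luciferase carries N-glycosylation sites so blocking glycosylation raises the light; 0% = median of neutral control wells and 100% = median of 100 nM tunicamycin wells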
PglD DTNB = blocks C. jejuni PglD acetyltransferase activity. AID 602405. purified PglD enzyme, DTNB colorimetric CoA detection. inhibition, % at 12.5 µM. actives 0.098% (n = 360,000); in the data active = inhibition above about 16%, passing the limit was not always enough; inconclusive = no clear call, values can overlap the other calls
Rtt109 Vps75 = blocks Candida albicans Rtt109/Vps75 acetyltransferase activity | Q5AAJ8 | purified Rtt109/Vps75, ThioGlo CoA-SH fluorescence, 4 h | inhibition, % at 34.9 µM | actives 0.16% (n = 330,000);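 active = inhibition of at least 50% in every replicate; inconclusive = best replicate reaches 50% inhibition but some replicates fall short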
Target sequence (Q5AAJ8 whole entry, looked up): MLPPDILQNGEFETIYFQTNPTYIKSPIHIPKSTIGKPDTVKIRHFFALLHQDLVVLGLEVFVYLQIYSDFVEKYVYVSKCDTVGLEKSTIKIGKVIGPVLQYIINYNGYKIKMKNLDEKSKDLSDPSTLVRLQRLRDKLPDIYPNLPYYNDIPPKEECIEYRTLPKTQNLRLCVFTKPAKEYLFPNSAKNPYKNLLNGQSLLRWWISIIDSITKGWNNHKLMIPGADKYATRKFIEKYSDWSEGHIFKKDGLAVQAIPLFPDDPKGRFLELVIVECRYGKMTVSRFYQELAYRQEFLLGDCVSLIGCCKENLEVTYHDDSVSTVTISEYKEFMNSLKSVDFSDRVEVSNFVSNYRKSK
DENV2 CPE = DENV2-induced cell death inhibition. DENV2-infected cells, cytopathic effect rescue, plate reader. CPE inhibition, % at 9.99 µM. actives 1.7% (n = 350,000). AID 651640; in the data active = CPE inhibition above about 20%, passing the limit was not always enough; inconclusive = no clear call, values can overlap the other calls; tested in BHK-21 cells;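 note: 0% = median of neutral control wells and 100% = median of positive control wells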
Starred values were filed as active, the others as inactive; ? = inconclusive; · = no result given; ! = not active in a repeat.

SMILES | Glyco luc inh | PglD DTNB | Rtt109 Vps75 | DENV2 CPE
CO[C@H]1CN(C)C(=O)c2cc(NC(=O)Nc3ccc(Cl)cc3)ccc2OC[C@H](C)N(C)C[C@@H]1C | · | 1 | · | 50*
CC1=C(O)C(=O)C(C2=C(O)C(=O)C(C)=C(O)C2=O)=C(O)C1=O | 2 | 2 | -14 | 2
Cc1ccc(-c2ccc([C@@H]3[C@@H](CO)N4C(=O)CN(C(=O)Nc5cccc(F)c5)C[C@@H]34)cc2)cc1 | · | · | · | 3
C[C@H](CO)N1C[C@H](C)[C@H](CN(C)Cc2ccc(C(F)(F)F)cc2)Oc2ccc(NC(=O)Nc3ccccc3)cc2CC1=O | · | -5 | · | 25*
CC=Cc1ccc2n(c1=O)C[C@H]1[C@H](CO)[C@@H](C(=O)NCC(F)(F)F)[C@@H]2N1C(=O)C1CC1 (mixture of isomers) | · | 14 | · | 59*
O=C(CN1CCOCC1)N1CCCCN2[C@H](C1)[C@@H](c1ccc(C#Cc3ccccc3F)cc1)[C@@H]2CO | · | -8 | · | -4
CCCNC(=O)Nc1ccc2c(c1)OC[C@@H](C)N(C(C)=O)C[C@@H](C)[C@@H](OC)CN(C)C2=O | · | 3 | · | 3
CCCN(C)C[C@@H]1OCCCC[C@@H](C)Oc2ccc(NC(=O)NC(C)C)cc2C(=O)N([C@H](C)CO)C[C@@H]1C | · | -3 | · | 4
CCOC(=O)c1c(NC(=O)c2cc3n(n2)C(C(F)(F)F)CC(c2cccs2)N3)sc(C)c1C (stereo not drawn) | 98* | -4 | 1 | ·
C[C@@H]1CCCCO[C@@H](CN(C)C(=O)Nc2ccc(F)cc2)[C@H](C)CN([C@H](C)CO)C(=O)c2cc(NS(=O)(=O)c3cn(C)cn3)ccc2O1 | · | 8 | · | -2
Cc1ccc(SCC(=O)OC(C)C(=O)NCc2ccccc2)cc1 (stereo not drawn) | -2 | -4 | 1 | 64*
C[C@@H]1CN([C@H](C)CO)C(=O)c2cc(N(C)C)ccc2O[C@H]1CN(C)Cc1ccc2c(c1)OCO2 | · | -1 | · | -9
Cc1ccc(S(=O)(=O)Nc2ccc3c(c2)C(=O)N([C@@H](C)CO)C[C@@H](C)[C@H](CN(C)C(=O)CCCN(C)C)OCCCC[C@@H](C)O3)cc1 | · | -3 | · | -3
C[C@@H]1CN([C@H](C)CO)C(=O)Cc2cc(NC(=O)NC3CCCCC3)ccc2O[C@@H]1CN(C)C(=O)Nc1ccc2c(c1)OCO2 | · | 4 | · | -4
Cc1cc2ccccn2c1C(=O)c1ccccc1Br | 3 | 4 | 4 | 42*
COCC(=O)Nc1ccc2c(c1)OC[C@H](C)N(C(C)=O)C[C@H](C)[C@@H](OC)CN(C)C2=O | · | · | · | -11
CC(=O)N1CC[C@@H]2[C@H]1c1cc(-c3cccc(F)c3)ccc1N[C@@H]2CO | · | 0 | · | 3
Cc1ccccc1-c1ccc([C@@H]2[C@H]3CN(C(=O)Nc4ccccc4)CCCCN3[C@H]2CO)cc1 | · | 0 | · | 61*
CSCCC(NC(=O)c1ccco1)C(=O)NCC1CCCO1 (stereo not drawn) | 0 | 2 | 1 | 67*
C/C=C/c1ccc([C@H]2[C@@H](CO)N(CC3CC3)C23CN(S(C)(=O)=O)C3)cc1 | · | · | · | 51*
CC(NCC(O)COC1CCC(C(C)(C)C)CC1)c1ccccc1 (stereo not drawn) | -2 | -4 | 60* | 17
CO[C@@H]1CN(C)C(=O)c2cc(NS(C)(=O)=O)ccc2OC[C@@H](C)N(C(=O)CN(C)C)C[C@@H]1C | · | 3 | · | 21*
O=C(/C=C/[C@H]1O[C@@H](n2ccc(=O)[nH]c2=O)[C@H](O)[C@@H]1O)NCCc1cccs1 | 1 | -3 | · | 7
CCCn1c(N)c(C(=O)CN(C)CC(=O)Nc2cc(C)ccc2C)c(=O)[nH]c1=O | 1 | -1 | 5 | 51*
Cc1ccc(S(=O)(=O)Nc2ccc3c(c2)C(=O)N([C@H](C)CO)C[C@H](C)[C@@H](CN(C)C(=O)Nc2ccc4c(c2)OCO4)OCCCC[C@H](C)O3)cc1 | · | -1 | · | -4
SMILES | Glyco luc inh | PglD DTNB | Rtt109 Vps75 | DENV2 CPE
C[C@@H]1CN([C@@H](C)CO)C(=O)c2cccc(NC(=O)Nc3ccc4c(c3)OCO4)c2O[C@H]1CN(C)Cc1ccc2c(c1)OCO2 | · | 2 | · | 22*
COc1cccc(NC(=O)C[C@H]2CC[C@H]3[C@H](COc4ccc(NC(C)=O)cc4C(=O)N3C)O2)c1 | · | 0 | · | -1
C[C@@H]1CN([C@@H](C)CO)C(=O)c2cc(NS(=O)(=O)c3ccc(F)cc3)ccc2O[C@@H](C)CCCCO[C@@H]1CN(C)CC1CCCCC1 | · | 0 | · | 7
COc1cccc(-c2ccc([C@H]3[C@H](CO)N4CCCCN(CC5CC5)C[C@@H]34)cc2)c1 | · | 0 | · | 42*
O=C(CNC(=O)N1CC(=O)Nc2ccccc21)NCCCc1ccccc1 | 27* | -4 | · | 2
C[C@@H]1CN([C@H](C)CO)C(=O)c2cccc(NC(=O)Nc3ccccc3)c2O[C@@H]1CN(C)S(=O)(=O)c1ccccc1 | · | 6 | · | -5
CC(C)NC(=O)N(C)C[C@@H]1Oc2ccc(NC(=O)Cc3ccccc3)cc2C(=O)N([C@H](C)CO)C[C@H]1C | · | -2 | · | 78*
COc1cccc(NC(=O)N2[C@@H]3CNC[C@H]2C3c2ccc(-c3cccnc3)cc2)c1 (stereo partly drawn) | · | · | · | 22*!
CCCNC(=O)Nc1ccc2c(c1)OC[C@@H](C)N(S(C)(=O)=O)C[C@H](C)[C@@H](OC)CN(C)C2=O | · | · | · | 2
COc1ccc(C2=CC(=O)CC(c3ccc(OC)cc3)C2)cc1 (stereo not drawn) | 2 | 0 | 1 | 5
C[C@@H]1CCCCO[C@H](CN(C)S(=O)(=O)c2ccc(Cl)cc2)[C@@H](C)CN([C@@H](C)CO)C(=O)c2cc(NC(=O)Nc3ccc(C(F)(F)F)cc3)ccc2O1 | · | -3 | · | 32*
COc1ccc(C)cc1Nc1n[n+](-c2ccccc2)c(-c2c(Cl)cccc2Cl)s1 | · | · | · | 8
NS(=O)(=O)c1ccc(CCNC(=O)C2CCCN2C(=O)c2cccs2)cc1 (stereo not drawn) | 0 | 3 | · | 95*
O=C(C[C@@H]1CC[C@@H](NC(=O)Cc2ccccn2)[C@@H](CO)O1)NCCc1ccncc1 | · | 2 | · | 0
O=C(O)C[C@H]1C[C@H]2c3cc(NC(=O)NC4CCCC4)ccc3O[C@H]2[C@H](CO)O1 | · | 1 | · | 36*
Cc1cn([C@H]2C[C@H](O)[C@@H](CNCc3ccc4ncccc4c3)O2)c(=O)[nH]c1=O | 4 | 1 | · | 94*
COc1cc(COC(C)=O)ccc1OC(C)=O | · | · | · | 1
O=C(NCC1CCCCC1)[C@H]1[C@H](CO)[C@H]2Cn3c(cccc3=O)[C@@H]1N2CCc1ccccc1 | · | 1 | · | 109*
O=C(NC1CCCC1)[C@@H]1[C@@H](CO)[C@@H]2Cn3c(ccc(-c4cccnc4)c3=O)[C@@H]2N1CC1CC1 | · | 3 | · | -2
CN(C)CC(=O)Nc1ccc2c(c1)[C@H]1C[C@H](CC(=O)NC3CCCCC3)O[C@@H](CO)[C@H]1O2 | · | -1 | · | 86*
CC(=O)N(c1ccc2oc(=O)sc2c1)S(=O)(=O)c1ccccc1 | 3 | · | 67* | ·
COCC(=O)Nc1ccc2c(c1)[C@@H]1C[C@H](CC(=O)N3CCN(C)CC3)O[C@@H](CO)[C@@H]1O2 | · | 4 | · | 3
CN(C)CC(=O)N1[C@H](C#N)[C@H](c2ccc(C#CC3CCCCC3)cc2)[C@@H]1CO | · | 1 | · | 40*
